HIF-2a inh = HIF-2a inhibition. 786-0 RCC cells HIF-2a reporter, luciferase luminescence, overnight. AID 624352. inhibition, % at 18.8 µM. 360,000 compounds, 0.72% hits;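 active means inhibition of the luminescence signal of 40% or more relative to plate controls, in a single-dose primary screen at 18.75 µM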
TWEAK Fn14 block = inhibitors of TWEAK-Fn14 interaction signaling; 360,000 compounds, 2% hits; inhibition, % at 10 µM; TWEAK-stimulated Fn14 reporter cells, luciferase luminescence, 8 h; in the data active means inhibition above about 50%
KKLEB tox = reduces viability of KKLEB cystic fibrosis airway cells | KKLEB CF airway cells viability, ATPlite luminescence, overnight; stronger effect = lower value; cells stimulated with P. aeruginosa culture filtrate | activity change (cytotoxicity), % at 5 µM | 360,000 compounds, 0.36% hits | AID 602141;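 active means corrected activity change at or below -50% at 5 µM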
TROY signal inh = inhibitors of TROY-dependent NF-kB signaling | Q293 LMP1-TROYcd NF-kB luciferase reporter, 4 h | inhibition, % at 10 µM | 360,000 compounds, 0.98% hits;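 active means compounds whose plate-normalised and pattern-corrected inhibition of the luciferase reporter signal at the single screening dose is 50% or more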
CF NFkB inh = inhibitors of cystic fibrosis induced NF-kB; KKLEB NF-kB-GFP reporter, PAF-induced, GFP fluorescence overnight; inhibition, % at 5 µM; 360,000 compounds, 0.86% hits;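 active means at least 50% inhibition at 5 µM, scaled per plate between neutral and stimulator controls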;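 further: PAF is a Pseudomonas aeruginosa culture filtrate used as stimulus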
Peg3 promoter = inhibitors of Peg3 promoter. HeLa PEG-Prom luciferase reporter, luminescence, overnight. inhibition, % at 20 µM. 360,000 compounds, 1.7% hits. AID 588405;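 active means inhibition of at least 50% at 20 µM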
Hits are given with their value; - = inactive; . = not tested or not shown. Most compounds without a hit are left out; they make up all but 4% or so of the library.

SMILES | HIF-2a inh | TWEAK Fn14 block | KKLEB tox | TROY signal inh | CF NFkB inh | Peg3 promoter
O=C(Nc1ccc2nc3n(c(=O)c2c1)CCCCC3)c1ccccc1[N+](=O)[O-] | - | - | - | - | - | -
O=[N+]([O-])c1cnc(Sc2ccncn2)c([N+](=O)[O-])c1 | - | - | - | - | - | 112.8
c1csc(CNc2nc(NCC3CCCCC3)c3sccc3n2)c1 | - | - | - | - | - | -
Cc1ccc(NC(=O)COc2ccc(N(C)C(=O)C(C)(C)C)cc2)cc1S(=O)(=O)N1CCCCC1 | - | 69 | - | - | - | -
Cc1ccc(C)c(NC(=O)COC(=O)c2ccc(S(=O)(=O)N3CCCCC3)cc2)c1 | - | - | - | - | - | -
O=C(NC(c1ccc2c(c1)OCO2)c1ccccn1)C1CCN(CCOc2ccccc2)CC1 (configuration not stated) | - | - | - | - | - | -
CCOC(=O)C1=C(C)Nc2ccc(C)cc2S1 | - | 95.7 | - | - | - | -
CC(C)C(NC(=O)C1CCCCC1)C(=O)Nc1ccncc1 (configuration not stated) | - | - | - | - | - | -
COc1ccc(C(=O)N2CCCCC2c2cc(C(=O)NCc3ccccc3)no2)cc1 (configuration not stated) | - | - | - | - | - | -
CCOC(=O)N1CCN(C(=O)CSCC(=O)Nc2nc(-c3ccc(-c4ccccc4)cc3)cs2)CC1 | - | 93.1 | - | 57.3 | - | -
CCN1/C(=C/C=C/c2oc3ccc(-c4ccccc4)cc3[n+]2CC)Oc2ccc(-c3ccccc3)cc21 | 86.5 | 55.9 | - | - | - | 83.8
COc1ccc(C(=O)/C=C/c2ccc(N3CCCCC3)c([N+](=O)[O-])c2)c(OC)c1 | 41 | - | - | - | - | -
COc1cccc(CC(=O)N2CCC(n3nccc3NC(=O)C3CCOC3)CC2)c1 (configuration not stated) | - | - | - | - | - | -
COc1ccc(/C=N/Nc2ccc(C(=O)O)cc2)cc1Br | - | 93 | - | 66 | - | -
COc1ccccc1C1(O)CCN(CC(=O)Nc2nc(-c3ccccc3)cs2)CC1 | - | 54.8 | - | - | - | -
Cc1ccc(Cl)c(NC(=O)COC(=O)c2nn(-c3ccccc3)cc2O)c1Cl | - | - | - | - | - | -
Nc1c(C(=O)NCC2CCCO2)c2nc3ccccc3nc2n1/N=C/c1ccncc1 (configuration not stated) | - | - | - | - | - | 60
O=C1CC(c2ccccc2)=NO1 | - | - | - | - | - | -
CC(NCC(O)COC1CCC(C(C)(C)C)CC1)c1ccccc1 (configuration not stated) | - | - | - | - | - | 63.6
CN(C)CCCn1c(N)c(S(=O)(=O)c2ccccc2)c2nc3ccccc3nc21 | - | - | - | - | - | -
Cc1cc(Sc2nnc(/N=C/N(C)C)s2)c2ccccc2n1 | - | 81.0 | - | - | 58.6 | -
CCCCCCCCCCOC(=O)Cn1c(COc2ccccc2OC)[n+](C)c2ccccc21 | 42 | 67 | -54 | 61 | 51 | 106
Nc1nonc1-c1nc2ccccc2n1Cc1ccc(F)cc1Cl | - | - | - | 54.1 | - | -
COC(=O)c1cc(NC(=O)c2cccnc2)cc(C(=O)OC)c1 | - | - | - | - | - | -
COc1ccc2[nH]c3c(NCCCOC(C)C)ncnc3c2c1 | - | - | - | - | - | -
SMILES | HIF-2a inh | TWEAK Fn14 block | KKLEB tox | TROY signal inh | CF NFkB inh | Peg3 promoter
Cc1cc(OCC(O)CNC(C)c2ccccc2)ccc1C(C)C (configuration not stated) | - | - | - | - | - | 106.8
COC(=O)C1(C(=O)OC)C[C@H](c2ccc(OC)cc2)N(Cc2ccccc2OC)[C@@H]1c1ccccc1 | - | . | . | . | . | .
Cc1nnc(NC(=O)c2cc3ccccc3o2)s1 | - | - | - | - | - | -
COc1ccc(-c2cc(NC=O)c3ncc(-c4ccc(C(C)=O)cc4)n3c2)cn1 | - | - | - | - | - | 56.8
COc1ccc2[nH]c3c(NCCC4=CCCCC4)ncnc3c2c1 | - | 79.1 | - | - | - | -
O=C(Nc1ccon1)Nc1cccc(Cl)c1Cl | - | - | - | - | - | -
Cc1noc2ncnc(Oc3ccc4ccccc4c3)c12 | - | - | - | - | - | -
COc1ccc2nc3cc(Cl)ccc3c(Nc3cc(CN4CCCC4)c(O)c(CN4CCCC4)c3)c2n1 | - | - | - | - | - | 97
Cc1c(CCOC(=O)CC23CC4CC(CC(C4)C2)C3)sc[n+]1CC(=O)c1ccccc1 | - | - | - | - | - | 62
C/C(=N\NC(=O)C(c1ccccc1)c1ccccc1)c1ccccn1 | - | 57 | - | - | - | 97
O=C(COc1cccc(NC(=O)c2cccc([N+](=O)[O-])c2)c1)c1ccc(F)cc1 | - | - | - | - | - | -
CC#CCN1c2ccccc2[C@]23C[C@@H](C(=O)OC)N(C(=O)C4CCC4)C2=NC(C(=O)OC)=C(C(=O)OC)[C@H]13 | - | - | - | - | - | 74.7
CC(C(=O)O)n1cc(C#N)c(=O)[nH]c1=O (configuration not stated) | - | - | - | - | - | -
Oc1c(CN2CCN(c3ccccn3)CC2)cc(Cl)c2cccnc12 | - | 107 | - | - | - | 50
CC(=O)NCCc1ccc(S(=O)(=O)N2CCCC2)cc1 | - | 82.0 | - | - | - | -
COc1ccc(CCNC(=O)c2nnn(-c3ccc4c(c3)OCCO4)c2N)cc1OC | 51.2 | 97.3 | - | 87.0 | - | -
Cc1ccc2c(Cl)cc(Cl)c(O)c2n1 | - | 101 | - | - | 52 | -
CCN(CC)CCOC(=O)c1ccc(NC(=O)CCCN2C(=O)S/C(=C/c3ccc(OC)cc3)C2=S)cc1 | 79 | 73 | - | - | - | 108
CC1=CC(=C2C(=O)c3ccccc3C2=O)C=C(C)O1 | - | - | - | - | - | -
O=C(Nc1ccc(OC(F)(F)F)cc1)Nc1cccnc1 | - | - | - | - | - | -
CC12CCCC[C@@H]1CCC1C2CCC2(C)C1CC[C@@]2(O)CNCCO (some centres not stated) | - | - | - | - | - | 109.6
O=c1c2ccccc2sn1-c1ccc(F)cc1 | - | - | - | - | - | -
N#Cc1c(NCCCO)nc(-c2ccccc2)c2c1CCCC2 | - | - | - | - | - | -
CC1CCCCC1NC(=O)CN(C)S(=O)(=O)c1ccc2c(c1)CCC(=O)N2 (configuration not stated) | - | - | - | - | - | -
CN(C)c1ccc(C(O)Cc2nc3ccccc3n2C)cc1 (configuration not stated) | - | 73.8 | - | 79.3 | - | -
O=C(Nc1ccccc1)Nc1nnc(CSCc2ccccc2Cl)s1 | - | - | - | - | - | -
Cc1ccc(O)c(N=Nc2ccccc2)n1 | - | 57 | - | - | - | -
